Data from PubChem BioAssay (Tox21).
The source made the active and inactive calls. A call without a number means that no potency is given here. Calls come from the whole dose curve; as a rule, active = well fitted activation curve with a large enough effect in the repeat runs; inconclusive = weak or mixed curves; inactive = flat fitted curve, though single readings scatter.

experiment: A CellTox Green Cytotoxicity Assay to monitor cytotoxicity in HepG2 cells - 0 hour (AID 1224882); settings: CellTox Green fluorescence; series mostly up to 76.8 µM; note: nearly all actives have a fitted effect of over 35% in size
Source text: National Center for Advancing Translational Sciences [NCATS]
NIH Chemical Genomics Center [NCGC]
U.S. Environmental Protection Agency [EPA]
National Institutes of Environmental Health Sciences [NIEHS]
National Toxicology Program [NTP]
Cell-based models are critical for drug discovery. Determining the natural cytotoxic effects resulting from test compounds is an essential research activity. A CellTox Green Cytotoxicity Assay to monitor cytotoxicity in real time of continues cell culture during 40 hours of the compound treatment was used to screen Tox21 10K library compounds in HepG2 cells. CellTox Green Cytotoxicity Assay is a nonlytic, homogeneous, biofluorescent method to measure cytotoxicity in cell culture after experimental manipulation. The assay system uses a proprietary asymmetric cyanine dye that is excluded from viable cells but preferentially stains the dead cell's DNA. […] Viable cells produce no appreciable increases in fluorescence. Therefore, the fluorescence signal produced by the binding interaction with dead cell DNA is proportional to cytotoxicity.
The mixture of HepG2 cell suspension and reagents were dispensed at 600cells/6 ul/well in 1536-well tissue culture treated black solid bottom plates using a Multidrop dispenser. After the assay plates were incubated at a 37 C/5% CO2 incubator for 5 hours, 23 nL of compounds dissolved in DMSO, positive and negative controls was transferred to the assay plate by a pintool work station. The plates were incubated at 37 C for 40 hours. The fluorescence intensity were measured at 0h, 8h, 16h, 24h, 32h and 40h time points using ViewLux plate reader during compound treatment.
Potency is the fitted concentration of half-maximal effect.

SMILES | Potency
CCCCCCC(C)(C)C(=O)O | inactive
COC(=O)[C@H]1[C@H]2C[C@@H]3c4[nH]c5cc(OC)ccc5c4CCN3C[C@H]2C[C@@H](OC(=O)/C=C/c2ccc(O)c(OC)c2)[C@@H]1OC | 26.8 µM (active)
c1csc(SSc2cccs2)c1 | inactive
CCC1(CO)COCOC1 | inactive
COC(=O)CCS | inactive
NCCNCCO | inactive
CC(C)Nc1cccnc1N1CCN(C(=O)c2cc3cc(NS(C)(=O)=O)ccc3[nH]2)CC1 | inactive
O=C(O)c1cccc(-c2noc(-c3ccccc3F)n2)c1 | inactive
COc1cc(C(=O)NC2CCN(C)CC2)ccc1Nc1ncc2c(n1)N(C1CCCC1)CC(F)(F)C(=O)N2C | inactive
Cc1cccc(N(C)C(=S)Oc2ccc3c(c2)CCC3)c1 | inactive
O=C=Nc1ccc(Cl)c(Cl)c1 | inactive
O=c1c(O)c(-c2ccc(O)cc2)oc2cc(O)cc(O)c12 | inactive
CCC(C)COC(C)=O (stereo not given) | inactive
c1ccc(C[n+]2cccc3ccccc32)cc1 | inactive
NC(=O)c1ccncc1 | inactive
C=CC(=O)[O-].C=CC(=O)[O-].[Zn+2] | inactive
OC(CCN1CCCC1)(c1ccccc1)C1CCCCC1 (stereo not given) | inactive
O=Cc1c2ccccc2c(Cl)c2ccccc12 | inactive
O=C(O)CCc1nc(-c2ccccc2)c(-c2ccccc2)o1 | inactive
CC1(C)[C@@H](OC(=O)CCC(=O)O)CC[C@]2(C)[C@H]3C(=O)C=C4[C@@H]5C[C@@](C)(C(=O)O)CC[C@]5(C)CC[C@@]4(C)[C@]3(C)CC[C@@H]12 | inactive

SMILES | Potency
COC(=O)C1=C(C)NC(C)=C(C(=O)O[C@@H]2CCCN(Cc3ccccc3)C2)[C@@H]1c1cccc([N+](=O)[O-])c1 | inactive
CC(=O)OCC(=O)NCCCOc1cccc(CN2CCCCC2)c1 | inactive
C=C(C)[C@@H]1CCC2=CCC[C@@H](C)[C@]2(C)C1 | inactive
O=[N+]([O-])c1cc(C2CCCCC2)c(O)c([N+](=O)[O-])c1 | inactive
C=C(C)C(=O)OCCCCCCCCCCCCC | inactive
O=C(Nc1cccc2c(=O)cc(-c3nn[nH]n3)oc12)c1ccc(OCCCCc2ccccc2)cc1 | 26.8 µM (active)
CCOC(C)=O | inactive
CCCCN1CCCC1C(=O)Nc1c(C)cc(C)cc1C (stereo not given) | 23.9 µM (active)
Cc1cc(O)ccc1O | inactive
O=C(OC(=O)c1ccccc1)c1ccccc1 | inactive
CC(=O)N/N=C/c1ccc([N+](=O)[O-])o1 | inactive
O=C1NC(=O)c2cc([N+](=O)[O-])ccc21 | inactive
O=C1C(=O)c2ccccc2C(O)=C1C1CCC(c2ccc(Cl)cc2)CC1 (stereo not given) | inactive
CN1C(=O)OC(C)(C)C1=O | inactive
CC(=O)Oc1ccc([N+](=O)[O-])cc1CCl | inactive
Cc1cc(C)c(N)cc1C | inactive
CC(O)c1ccccc1 (stereo not given) | inactive
Clc1ccc(Nc2nnc(Cc3ccncc3)c3ccccc23)cc1 | inactive
CCCCCCCCCI | inactive
COc1ccccc1N1CCN(CCCCNC(=O)c2ccc(-c3ccc(C(C)=O)cc3)cc2)CC1 | inactive
